This is part of a sample that, as a whole, favours compounds with a hit. Of some 83,000 tested, about 20% had one in any assay.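 Single-concentration screen, 48 h exposure, 96-well plates. Endpoint: percent growth. Below 10 = active.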 The source made the active and inactive calls.
What was measured:
Test in all cases: NCI-60 one-dose screen, 48 h (100 = growth as untreated, 0 = no growth, -100 = all killed)
Conditions in all cases: 10 µM unless noted
[1] = tested on: NCI-H23 lung
[2] = tested on: NCI-H226 lung
[3] = tested on: NCI-H322M lung
[4] = tested on: HOP-62 NSCLC
[5] = tested on: NCI-H460 lung
[6] = tested on: HOP-92 NSCLC
[7] = tested on: NCI-H522 lung
[8] = tested on: A549/ATCC NSCLC
[9] = tested on: 786-0 renal
[10] = tested on: COLO 205 colon
[11] = tested on: DU-145 prostate
[12] = tested on: K-562 leukemia
[13] = tested on: MALME-3M melanoma
[14] = tested on: MDA-MB-231 breast
[15] = tested on: RXF 393 renal
[16] = tested on: SF-268 CNS
[17] = tested on: SF-295 CNS
[18] = tested on: SF-539 CNS
[19] = tested on: UACC-257 melanoma
[20] = tested on: M14 melanoma

Measured: growth

CNCCCNc1nc2ccccc2c2c(=O)c3cc(OC)ccc3sc12
active: [5] 5.64% | [10] -1.42% | [12] -20.3%
inactive: [1] 79.6% | [2] 95.6% | [3] 85.7% | [4] 80.2% | [6] 52.4% | [7] 85.7% | [8] 76.1% | [9] 79.1% | [11] 65.4% | [13] 99.4% | [14] 20% | [15] 63.7% | [16] 77.4% | [17] 94.7% | [18] 66.4% | [19] 99.1% | [20] 29.9%

CN1CCN(c2ccc(-c3cc4c(Nc5ccc(F)c(Cl)c5)ncnn4c3)cc2)CC1
active: [5] 8.58% | [12] 0.617%
inactive: [1] 96.2% | [2] 89% | [3] 32.9% | [4] 103% | [6] 76.8% | [7] 72.5% | [8] 71.4% | [9] 89.6% | [10] 37% | [11] 44.1% | [13] 28.5% | [14] 91.1% | [15] 79.8% | [16] 69.2% | [17] 84.8% | [18] 50.5% | [19] 69.2% | [20] 66.7%

COc1cc(/C=C2\C(=O)Nc3ccc(Br)cc32)cc(OC)c1OC
active: [8] -4.21% | [15] -13.6%
inactive: [1] 63.5% | [2] 77.1% | [3] 76.1% | [4] 85.2% | [5] 73.3% | [6] 48.2% | [7] 47% | [9] 84.9% | [10] 70.8% | [11] 91.8% | [12] 32.6% | [13] 88.6% | [14] 65.5% | [16] 84% | [17] 68.6% | [18] 85.6% | [19] 17.2% | [20] 79.2%

CCOC(=O)CCN(C(=O)Nc1ccccc1)C1CCCCC1
inactive: [1] 102% | [2] 115% | [3] 110% | [4] 86.8% | [5] 102% | [6] 111% | [7] 99.2% | [8] 132% | [9] 91.5% | [10] 139% | [11] 100% | [12] 132% | [13] 113% | [14] 110% | [15] 177% | [16] 104% | [17] 108% | [18] 98.9% | [19] 119% | [20] 108%

COc1ccc(OC)c(/C=C/c2nnc(Nc3ccccc3)o2)c1
inactive: [1] 97.3% | [2] 89.7% | [3] 99.6% | [4] 106% | [5] 97.2% | [6] 62.5% | [7] 82.3% | [8] 96.5% | [9] 87.4% | [10] 129% | [11] 93.3% | [12] 83.2% | [13] 116% | [14] 95% | [15] 93.6% | [16] 98.5% | [17] 91.1% | [18] 103% | [19] 117% | [20] 110%

COc1ccc(OC)c(/C=C/C(=O)N/N=C/c2ccccc2)c1
active: [7] -15.3%
inactive: [1] 65.1% | [2] 86.6% | [3] 79.6% | [4] 67.3% | [5] 13.5% | [6] 76.6% | [8] 48.4% | [9] 54.3% | [10] 42.8% | [11] 72.5% | [12] 21.2% | [13] 59% | [14] 71.8% | [15] 45.4% | [16] 60.7% | [17] 48.5% | [18] 51.8% | [19] 51.3% | [20] 27.8%

COc1ccc2sc3c(NCCO)nc4ccccc4c3c(=O)c2c1
inactive: [1] 96.7% | [2] 98.6% | [3] 97.6% | [4] 96.2% | [5] 107% | [6] 96% | [7] 82.1% | [8] 98.1% | [9] 103% | [10] 111% | [11] 106% | [12] 76.7% | [13] 104% | [14] 85.3% | [15] 104% | [16] 100% | [17] 100% | [18] 86.1% | [19] 109% | [20] 104%

O=C(Cc1ccc(F)c(Cl)c1)Nc1cc(C2(C(F)(F)F)CC2)nn1Cc1ccccc1
inactive: [1] 55.3% | [2] 43.2% | [3] 89.6% | [5] 79% | [7] 58.2% | [8] 60.3% | [9] 34.6% | [10] 66.3% | [11] 89.8% | [12] 77.1% | [13] 60.4% | [14] 14.1% | [16] 17.1% | [17] 24.8% | [18] 50.6% | [19] 91.1% | [20] 70.8%
active: [4] -32.7% | [6] -19.5% | [15] -23.5%

COc1ccc2c(c1)/C(=C/c1sc(=S)n(Cc3ccco3)c1O)C=N2
active: [5] 9.07%
inactive: [1] 51% | [2] 71.4% | [3] 89% | [4] 39.6% | [6] 77.5% | [7] 32.5% | [8] 57.9% | [9] 46.2% | [10] 25.4% | [11] 33.5% | [12] 15.8% | [13] 49.1% | [14] 56.5% | [15] 48.7% | [16] 52.8% | [17] 27.8% | [18] 11.2% | [19] 61.3% | [20] 11.8%

CS(=O)(=O)N(c1cc(-c2ccc3ncnc(Nc4ccc(F)c(Cl)c4)c3c2)cnc1Cl)S(C)(=O)=O
active: [6] -12.2% | [13] 9.57% | [15] -6.35%
inactive: [1] 34.7% | [2] 59.1% | [3] 34.8% | [4] 42% | [5] 34.2% | [7] 52.5% | [8] 57.3% | [9] 35% | [10] 45.1% | [11] 47.3% | [12] 50.5% | [14] 44.3% | [16] 32.3% | [17] 34% | [18] 39.9% | [19] 38.8% | [20] 43.6%

CCCCCCn1c(-c2ccc(C(=O)O/N=C(\N)c3ccc4c(c3)OCO4)cc2)nc(-c2ccccc2)c1-c1ccccc1
active: [1] -30.8% | [5] 4.23% | [6] -57.5% | [7] -58.9% | [8] -25.3% | [9] -65.9% | [11] 0.0183% | [12] -29.7% | [15] -27.2% | [18] -30.2%
inactive: [2] 64.6% | [3] 73.9% | [4] 64.8% | [10] 35.7% | [13] 28.1% | [14] 26.3% | [16] 41.1% | [17] 30.6% | [19] 62% | [20] 56.2%

NC(=O)C1(Nc2ccc(Br)cc2)CCCC1
inactive: [1] 97.5% | [2] 98.9% | [3] 107% | [4] 103% | [5] 110% | [6] 110% | [7] 92.9% | [8] 103% | [9] 102% | [10] 104% | [11] 119% | [12] 116% | [13] 108% | [14] 101% | [15] 115% | [16] 106% | [17] 106% | [18] 89.8% | [19] 101% | [20] 97.1%

O=C(Cc1ccc(F)c(Cl)c1)Nc1cc(C2(C(F)(F)F)CC2)nn1CC1CCCCC1
inactive: [2] 14.5% | [11] 20.9% | [12] 11.1% | [20] 17.1%
active: [1] -2.27% | [3] 9.83% | [4] -8.44% | [5] 3.01% | [6] -14.9% | [7] -28.1% | [8] 9.72% | [9] 9.17% | [10] -86.2% | [13] -24.1% | [14] -60.3% | [15] -28.7% | [16] 9.97% | [17] 1.21% | [18] 8.62% | [19] -9.88%

CN1C(=C2C(=O)OC(C)(C)OC2=O)CCC1C(=O)NCc1ccc(Cl)cc1Cl (stereo not given)
inactive: [1] 97.9% | [2] 79.1% | [3] 107% | [4] 85.4% | [5] 100% | [6] 85.3% | [7] 54.2% | [8] 79.5% | [9] 103% | [10] 103% | [11] 107% | [12] 97.5% | [13] 102% | [14] 99.5% | [15] 108% | [16] 101% | [17] 96.4% | [18] 96% | [19] 87% | [20] 98.2%

COc1cc(C(=O)c2cnc(-c3c[nH]c4cccc(C)c34)[nH]2)cc(OC)c1OC
active: [5] 3.6% | [6] 5.73% | [7] -4.91% | [10] -29.3% | [11] -6.2% | [12] 8.72% | [14] -3.1% | [17] 7.59% | [18] 0.434% | [20] -2.55%
inactive: [1] 24% | [2] 57% | [3] 40.3% | [4] 36.2% | [8] 20.4% | [9] 10.4% | [13] 53.8% | [15] 75.2% | [16] 18.9% | [19] 83.9%

COc1cc(C2CC(c3ccc(N(C)C)cc3)=NN2C(C)=O)cc(OC)c1OC (stereo not given)
inactive: [1] 31.2% | [2] 79.6% | [3] 44.2% | [4] 47.8% | [5] 10.8% | [6] 60.7% | [8] 51.2% | [9] 24.1% | [10] 19.2% | [12] 17.6% | [13] 37.9% | [14] 56.3% | [16] 35% | [17] 12.1% | [19] 56.5% | [20] 19.4%
active: [7] -5.66% | [11] 2.14% | [15] -17.7% | [18] -21.4%

From PubChem BioAssay (NCI)
